Results reported in PubChem BioAssay.
The source made the active and inactive calls.

Experiments:
[1] = tested on: Human papillomavirus type 1a protein E7 (residues 44-93); assay: small molecules binding HPV E7 44-93 – biochemical, small-molecule microarray, residues 44-93, 635 nm fluorescence, primary screen (AID 1108); details: fluorescence 635 nm, higher = more signal;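 also: E7 fragment applied at 1 µg/mL in TBST for 1 h at 4 C; score combines spot fluorescence with its signal to noise ratio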
[2] = hepatitis C replication reporter changes, two-sided – Huh7 cells, luciferase reporter, HCV replication inhibitor project, primary screen (AID 1109); details: Huh7 HCV replicon luciferase reporter, 48 h; higher = more signal;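 also: huh7 hepatoma cells harbouring a luciferase neomycin HCV replicon reporter; luciferase luminescence as measure of HCV replicon replication; test concentration not given here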
[3] = target: Left-right determination factor 2 (Homo sapiens) (UniProt O00292); assay: small molecules binding LEFTY2 protein – biochemical, small-molecule microarray, 635 nm fluorescence scan, primary screen (AID 1110); details: higher = more signal
[4] = target: Calmodulin-1 (Homo sapiens) (UniProt P0DP23); assay: small molecules binding calmodulin-1 with EGTA – biochemical, small-molecule microarray, Cy5-labelled CALM1, profiling panel (AID 1111); details: Cy5-CALM1 binding fluorescence, higher = more signal;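 also: labelled calmodulin applied in Tris saline Tween buffer holding calcium plus EGTA and DTT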
[5] = target: Calmodulin-1 (Homo sapiens) (UniProt P0DP23); assay: small molecules binding Ca-loaded calmodulin-1 – biochemical, small-molecule microarray, Cy5-labelled CALM1, plus calcium, artefact control for SMM control-protein annotation, profiling panel (AID 1112); details: Cy5-CALM1 binding fluorescence, higher = more signal;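 also: score merges spot fluorescence with signal to noise from triplicate slides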
[6] = probe aWnt5a binding to arrayed compounds – biochemical, biotinylated probe, 635/667 nm fluorescence, primary screen (AID 1113); details: small-molecule microarray, higher = more signal;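 also: score merges 667 nm fluorescence intensity with signal-to-noise per printed feature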
[7] = probe aShh binding to arrayed compounds – biochemical, biotinylated probe, 635/667 nm fluorescence, primary screen (AID 1114); details: small-molecule microarray, higher = more signal;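 also: probe is biotin-labelled aShh protein from a stem cell growth factor screen; measures binding of labelled protein to compounds printed on the slide; score merges feature fluorescence at 667 nm with signal-to-noise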
[8] = probe aNog binding to arrayed compounds – biochemical, biotinylated probe, 635/667 nm fluorescence, primary screen (AID 1115); details: small-molecule microarray, higher = more signal;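 also: probe is biotinylated aNog protein used at 0.15 µg/mL for 1 h at 4 C; z-score combines 667 nm fluorescence of each spot with its signal to noise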
[9] = target: Torsin-1A-interacting protein 1 (Homo sapiens) (UniProt Q5JTV8); assay: compound microarray binding of lysate hLAP1 – cell lysate, small-molecule microarray, COS7 lysate, 635/667 nm fluorescence, primary screen (AID 1116); details: 635 nm fluorescence, higher = more signal
[10] = target: Alpha-bungarotoxin (Bungarus multicinctus) (UniProt P60615); assay: compounds binding labelled alpha-BTX control protein – biochemical, small-molecule microarray, Alexa647 label, 635/667 nm fluorescence, artefact control for SMM control protein annotation, profiling panel (AID 1117); details: alpha-BTX-A647 binding fluorescence, higher = more signal
Albumin (Bos taurus) = Albumin (Bos taurus) (UniProt P02769); assay: compounds binding labelled BSA control protein – biochemical, small-molecule microarray, Alexa647 label, 635/667 nm fluorescence, artefact control for SMM control protein annotation, profiling panel (AID 1118); details: BSA-A647 binding, fluorescence 635 nm, higher = more signal;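 also: score merges 667 nm emission intensity and signal-to-noise per printed compound spot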
[11] = probe aXIP binding to arrayed compounds – biochemical, NeuroSMM set, 635/667 nm fluorescence, primary screen (AID 1119); details: small-molecule microarray, higher = more signal, called active from +8 up or from −8 down;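 also: probe is the protein aXip251-270 applied at 1 µg/mL to compound-printed slides; binding of probe to printed compounds measured as 667 nm fluorescence plus signal to noise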
[12] = probe aNOTCH3 binding on compound microarray – biochemical, small-molecule microarray, 635/667 nm fluorescence, primary screen (AID 1120); details: higher = more signal;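 also: probe is a biotin-tagged antibody raised against NOTCH3 rather than NOTCH3 protein; score merges spot fluorescence near 667 nm with spot signal to noise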
[13] = probe aNOTCH2 binding on compound microarray – biochemical, small-molecule microarray, 635/667 nm fluorescence, primary screen (AID 1121); details: higher = more signal;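 also: score merges feature fluorescence read at 667 nm with its signal to noise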
[14] = target: Carbonic anhydrase 2 (Homo sapiens) (UniProt P00918); assay: compounds binding carbonic anhydrase 2 – biochemical, small-molecule microarray, Alexa647-labelled CAII, profiling panel (AID 1122); details: CAII-A647 binding fluorescence, higher = more signal
[15] = COS7 lysate on small-molecule microarray, probe aHis, 635 nm (AID 1123); details: COS7 cell lysate, fluorescence, higher = more signal;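 also: z-score combines 667nm fluorescence intensity with signal-to-noise per printed compound spot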
[16] = probe aLAP1 signal on lysate-treated microarray – cell lysate, small-molecule microarray, COS7 lysate, primary screen (AID 1124); details: probe aLAP1, fluorescence, higher = more signal;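 also: lysate comes from COS7 cells expressing LAP1 and is applied at 0.3 µg/mL; score merges spot fluorescence near 667 nm with signal-to-noise over triplicate slides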
Sam68 (KHDRBS1) = assay: compounds binding KHDRBS1 protein – biochemical, small-molecule microarray, 635 nm fluorescence, primary screen (AID 1125); details: higher = more signal;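 also: score merges 667 nm channel intensity with signal to noise over triplicate slides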
[17] = tested on: Chordin-like protein 2 (CHRDL2); assay: compounds binding chordin-like 2 – biochemical, small-molecule microarray, 635 nm fluorescence, primary screen (AID 1126); details: fluorescence 635 nm, higher = more signal;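 also: printed compound slides probed with Chrdl2 protein at 4 µg/mL for 1 h at 4 C; score merges 667 nm emission intensity with signal to noise over three replicate slides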
[18] = target: Concanavalin-A (Canavalia ensiformis) (UniProt P02866); assay: compounds binding concanavalin A lectin – biochemical, small-molecule microarray, Alexa647 label, 635 nm, artefact control for SMM control protein annotation, primary screen (AID 1127); details: ConA-A647 binding fluorescence, higher = more signal;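 also: z combines 667 nm emission intensity with signal-to-noise across three replicate slides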
Sequence of Concanavalin-A (Canavalia ensiformis) (P02866 whole entry, looked up): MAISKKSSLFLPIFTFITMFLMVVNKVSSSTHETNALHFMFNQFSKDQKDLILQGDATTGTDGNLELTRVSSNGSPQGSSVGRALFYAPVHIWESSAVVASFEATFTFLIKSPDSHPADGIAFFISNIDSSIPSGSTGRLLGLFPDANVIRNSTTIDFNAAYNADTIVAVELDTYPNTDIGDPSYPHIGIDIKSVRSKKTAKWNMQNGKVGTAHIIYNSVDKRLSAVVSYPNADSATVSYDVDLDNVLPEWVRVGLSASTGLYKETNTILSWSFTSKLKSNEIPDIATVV

Sequence of Torsin-1A-interacting protein 1 (Homo sapiens) (Q5JTV8 whole entry, looked up): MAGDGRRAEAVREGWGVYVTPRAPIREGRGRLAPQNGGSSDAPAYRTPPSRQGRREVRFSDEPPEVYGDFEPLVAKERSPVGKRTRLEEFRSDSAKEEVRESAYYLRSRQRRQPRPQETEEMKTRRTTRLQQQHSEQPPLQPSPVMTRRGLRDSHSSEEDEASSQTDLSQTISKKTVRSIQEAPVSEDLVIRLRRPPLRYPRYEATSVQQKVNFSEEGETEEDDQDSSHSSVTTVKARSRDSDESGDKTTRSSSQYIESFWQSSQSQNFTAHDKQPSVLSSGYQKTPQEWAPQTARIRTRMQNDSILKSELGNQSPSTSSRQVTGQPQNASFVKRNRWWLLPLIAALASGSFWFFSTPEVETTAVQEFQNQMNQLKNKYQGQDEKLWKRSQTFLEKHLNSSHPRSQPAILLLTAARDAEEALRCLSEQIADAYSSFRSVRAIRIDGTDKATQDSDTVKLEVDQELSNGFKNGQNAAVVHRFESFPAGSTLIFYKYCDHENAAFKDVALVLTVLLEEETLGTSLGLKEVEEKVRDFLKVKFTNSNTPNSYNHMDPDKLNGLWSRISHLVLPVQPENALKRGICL
Sequence of Left-right determination factor 2 (Homo sapiens) (O00292 whole entry, looked up): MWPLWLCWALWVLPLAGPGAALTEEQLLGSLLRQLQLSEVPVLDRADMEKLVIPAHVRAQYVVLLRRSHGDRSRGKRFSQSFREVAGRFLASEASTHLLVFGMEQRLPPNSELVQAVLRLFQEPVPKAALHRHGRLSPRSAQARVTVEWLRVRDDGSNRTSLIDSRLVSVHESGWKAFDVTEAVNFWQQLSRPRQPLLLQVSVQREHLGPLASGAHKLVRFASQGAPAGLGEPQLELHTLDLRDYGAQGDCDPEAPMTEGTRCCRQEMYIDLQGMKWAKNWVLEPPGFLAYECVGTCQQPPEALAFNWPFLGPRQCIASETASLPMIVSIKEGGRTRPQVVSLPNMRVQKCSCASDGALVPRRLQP
Sequence of Alpha-bungarotoxin (Bungarus multicinctus) (P60615 whole entry, looked up): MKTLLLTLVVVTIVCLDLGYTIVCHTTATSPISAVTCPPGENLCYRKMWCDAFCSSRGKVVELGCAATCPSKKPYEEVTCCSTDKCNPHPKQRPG
Sequence of Albumin (Bos taurus) (P02769 whole entry, looked up): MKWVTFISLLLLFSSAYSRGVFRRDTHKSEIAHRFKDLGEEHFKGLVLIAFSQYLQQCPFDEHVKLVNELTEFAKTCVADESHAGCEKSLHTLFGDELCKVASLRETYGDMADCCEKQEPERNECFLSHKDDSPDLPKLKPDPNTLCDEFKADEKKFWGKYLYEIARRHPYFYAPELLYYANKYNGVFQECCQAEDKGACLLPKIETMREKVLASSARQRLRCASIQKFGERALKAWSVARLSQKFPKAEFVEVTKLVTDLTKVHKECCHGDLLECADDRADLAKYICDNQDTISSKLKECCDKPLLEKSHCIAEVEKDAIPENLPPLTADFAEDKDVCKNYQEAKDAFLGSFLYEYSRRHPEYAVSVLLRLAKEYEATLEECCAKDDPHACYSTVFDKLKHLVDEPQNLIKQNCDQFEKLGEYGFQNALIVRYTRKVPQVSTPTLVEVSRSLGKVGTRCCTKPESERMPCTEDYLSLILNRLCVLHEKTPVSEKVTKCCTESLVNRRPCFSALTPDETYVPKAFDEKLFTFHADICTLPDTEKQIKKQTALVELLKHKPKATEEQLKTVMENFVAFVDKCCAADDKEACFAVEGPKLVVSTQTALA

Row | Compound | composite z-score [1] | z-score [2] | composite z-score [3] | composite z-score [4] | composite z-score [5] | composite z-score [6] | composite z-score [7] | composite z-score [8] | composite z-score [9] | composite z-score [10] | composite z-score (Albumin (Bos taurus)) | composite Z-score [11] | composite z-score [12] | composite z-score [13] | composite z-score [14] | composite z-score [15] | composite z-score [16] | composite z-score (Sam68 (KHDRBS1)) | composite z-score [17] | composite z-score [18]
1 | Cc1ccc2[nH]c3nc(CCCn4ccnc4-c4ccccc4)nnc3c2c1 | 0.0596 | -0.544 | 0.635 | 0.308 | -1.02 | -0.101 | 0.191 | -0.344 | 0.666 | 0.335 | 0.414 | -0.375 (inactive) | 0.079 | -0.176 | 0.465 | 0.656 | 0.0559 | 1.05 | 0.763 | 1.1
2 | O=C1[C@H]2[C@H]3[C@H](O)[C@H](O)CC(=NOC[C@@H](O)COCc4ccco4)[C@@H]3CC[C@H]2C(=O)N1C1CCCCC1 | 0.814 | -0.337 | 0.72 | -0.608 | -1.66 | -0.124 | -0.206 | -0.5 | 0.289 | -0.0636 | 0.0451 | -0.415 (inactive) | 0.149 | -0.251 | 0.057 | -0.39 | -0.0177 | 0.827 | 1.52 | -0.421
3 | COc1ccc(COC(=O)NN=C2C[C@@H](O)[C@@H](O)[C@@H]3[C@@H]4C(=O)N(C(C)(C)C)C(=O)[C@@H]4CC[C@@H]23)cc1 | 0.653 | -0.828 | 1.27 | 1.19 | -0.306 | -0.0566 | -0.0626 | 0.0498 | 0.207 | 0.751 | 0.584 | 0.526 (inactive) | 0.136 | -0.167 | 0.346 | 0.685 | 0.31 | 1.14 | 0.59 | 0.632
4 | COc1ccc(OC[C@@H]2CC3[C@@H](c4ccc(Br)cc4)[C@H](C)CC[C@H]3C(=O)O2)cc1 (stereo not given in full) | -0.722 | -0.312 | 0.418 | -0.991 | -0.642 | -0.158 | -0.367 | -0.0003 | 0.308 | 0.287 | 0.733 | -0.644 (inactive) | -0.023 | -0.18 | -0.117 | -0.037 | 0.196 | -0.218 | 0.584 | -0.758
5 | COC(=O)CC=C[C@@H](C)[C@@H](C=NOC(C)CN1CCCCc2nc(C)c(C)cc21)OC (stereo not given in full) | 1.04 | -1.23 | 1.11 | -0.452 | -1.05 | -0.1 | -0.138 | -0.619 | 0.449 | 0.143 | 0.276 | -0.472 (inactive) | 0.227 | -0.0439 | 0.301 | 0.043 | -0.0856 | 1.28 | 1.29 | 0.235
6 | O=C(NN=C1C[C@@H](O)[C@@H](O)[C@@H]2[C@@H]3C(=O)N(Cc4ccccc4)C(=O)[C@@H]3CC[C@H]12)OCc1ccccc1 | -0.401 | 0.0011 | 0.524 | -0.293 | -0.406 | -0.124 | -0.2 | 0.0313 | 0.305 | -0.016 | 0.055 | 0.0005 (inactive) | -0.118 | -0.17 | -0.253 | -0.771 | 0.0639 | -0.0039 | 0.36 | -0.085
7 | CO[C@H]1COC(=O)CC=C[C@H](C)[C@H](OC)COC(=O)[C@@H](C)NC(=O)CC=C[C@@H]1C | -2.87 | -2.14 | 0.953 | -0.735 | -1.49 | -0.101 | -0.0681 | -0.21 | 0.229 | -0.32 | -0.487 | -0.347 (inactive) | -0.0319 | -0.164 | -0.54 | 1.95 | -0.0788 | -0.445 | 1.49 | -0.898
8 | CCOC(=O)[C@H](Cc1ccccc1)NC(=O)CCC1CC(OC(=O)NCc2cccc3ccccc23)CC2(CCCC(COC(=O)NCCc3ccc(Cl)cc3)O2)O1 (stereo not given in full) | 1.02 | 0.246 | 0.366 | 1.14 | -0.369 | -0.0738 | -0.153 | 0.793 | 0.289 | 0.429 | 0.278 | -0.413 (inactive) | -0.296 | -0.203 | 0.349 | 0.37 | -0.126 | 1.08 | 0.253 | 1.03
9 | CCOC(=O)[C@H](CC(C)C)NC(=O)CCC1CC(OC(=O)NCCc2ccc(F)cc2)CC2(CCCC(COC(=O)NCCCN3CCCC3=O)O2)O1 (stereo not given in full) | 0.681 | -1.2 | 0.491 | 0.116 | -0.0004 | 0.0108 | -0.2 | -0.451 | 0.422 | 1.54 | 0.353 | 0.0886 (inactive) | -0.179 | -0.0839 | 0.325 | 0.619 | 0.16 | 0.883 | 0.473 | 0.0423
10 | CCOC(=O)NN=C1C[C@@H](O)[C@@H](O)[C@@H]2[C@@H]3C(=O)N(c4ccc(F)cc4F)C(=O)[C@@H]3CC[C@H]12 | 0.108 | 1.28 | 0.42 | -0.244 | -0.212 | -0.126 | -0.289 | 0.0775 | 0.59 | 0.21 | 0.123 | -0.623 (inactive) | -0.0879 | -0.107 | -0.0212 | 0.0971 | 0.0173 | 0.108 | 0.529 | 0.0692
11 | O=C(NN=C1C[C@@H](O)[C@@H](O)[C@@H]2[C@@H]3C(=O)N(Cc4ccc5c(c4)OCO5)C(=O)[C@@H]3CC[C@@H]12)OCc1ccccc1 | -0.189 | -1.39 | 0.0764 | -0.114 | -0.103 | -0.176 | 0.227 | -0.0498 | 0.739 | 0.26 | 0.544 | 0.536 (inactive) | -0.0377 | -0.0817 | -0.141 | -0.357 | 0.0507 | -0.449 | -0.0473 | -0.0653
